Experimental data published in PubChem BioAssay (NCI).
Compounds without any hit were thinned out: in the full panel of roughly 83,000, 20% have a hit.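 Method: cells in 96-well plates; compound added at one concentration; 48 h incubation; percent growth measured; values under 10 scored active.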 The source made the active and inactive calls.

How the values were obtained:
Experiment in all cases: NCI-60 one-dose screen, 48 h (100 = growth as untreated, 0 = no growth, -100 = all killed)
Settings in all cases: 10 µM
SK-MEL-2 melanoma = system: SK-MEL-2 melanoma
EKVX NSCLC = system: EKVX NSCLC
SN12C renal = system: SN12C renal
UO-31 renal = system: UO-31 renal
TK-10 renal = system: TK-10 renal
ACHN renal = system: ACHN renal
CAKI-1 renal = system: CAKI-1 renal
A498 renal = system: A498 renal
CCRF-CEM leukemia = system: CCRF-CEM leukemia
MOLT-4 leukemia = system: MOLT-4 leukemia
SR leukemia = system: SR leukemia
RPMI-8226 leukemia = system: RPMI-8226 leukemia
OVCAR-8 ovarian = system: OVCAR-8 ovarian
OVCAR-5 ovarian = system: OVCAR-5 ovarian
OVCAR-4 ovarian = system: OVCAR-4 ovarian
SK-OV-3 ovarian = system: SK-OV-3 ovarian
IGROV1 ovarian = system: IGROV1 ovarian
OVCAR-3 ovarian = system: OVCAR-3 ovarian
HS 578T breast = system: HS 578T breast
NCI/ADR-RES ovarian = system: NCI/ADR-RES ovarian

Measured: growth

CC(C)/C(=N/O)c1ccccc1
inactive: SK-MEL-2 melanoma 101% | EKVX NSCLC 102% | SN12C renal 102% | UO-31 renal 93.8% | TK-10 renal 104% | ACHN renal 107% | CAKI-1 renal 107% | A498 renal 113% | CCRF-CEM leukemia 103% | MOLT-4 leukemia 94% | SR leukemia 107% | RPMI-8226 leukemia 111% | OVCAR-8 ovarian 110% | OVCAR-5 ovarian 103% | OVCAR-4 ovarian 111% | SK-OV-3 ovarian 122% | IGROV1 ovarian 118% | OVCAR-3 ovarian 130% | HS 578T breast 118% | NCI/ADR-RES ovarian 107%

Oc1ccc(Cn2cc3c(c2-c2ccccc2)CCc2cnoc2-3)cc1
inactive: SK-MEL-2 melanoma 102% | EKVX NSCLC 80.2% | SN12C renal 91.7% | UO-31 renal 88.8% | TK-10 renal 111% | ACHN renal 90% | CAKI-1 renal 81.7% | A498 renal 104% | CCRF-CEM leukemia 99.1% | MOLT-4 leukemia 80.5% | SR leukemia 76.8% | RPMI-8226 leukemia 82.1% | OVCAR-8 ovarian 100% | OVCAR-5 ovarian 105% | OVCAR-4 ovarian 95.8% | IGROV1 ovarian 120% | OVCAR-3 ovarian 107% | HS 578T breast 106% | NCI/ADR-RES ovarian 86.2%

Cc1ccc(NS(=O)(=O)c2ccccc2)c(NS(=O)(=O)c2ccccc2)c1
inactive: SK-MEL-2 melanoma 98.6% | EKVX NSCLC 93.8% | SN12C renal 90.4% | UO-31 renal 69.4% | TK-10 renal 112% | ACHN renal 94.3% | CAKI-1 renal 93.2% | A498 renal 115% | CCRF-CEM leukemia 96% | MOLT-4 leukemia 105% | SR leukemia 117% | RPMI-8226 leukemia 93.4% | OVCAR-8 ovarian 105% | OVCAR-5 ovarian 104% | OVCAR-4 ovarian 97% | SK-OV-3 ovarian 102% | IGROV1 ovarian 107% | OVCAR-3 ovarian 98% | HS 578T breast 91.1% | NCI/ADR-RES ovarian 94.7%

Cc1cc(C#Cc2ccccc2)ccc1-n1c(/C=C/c2cc(O)ccc2O)nc2ccccc2c1=O
active: SK-MEL-2 melanoma -12.9% | EKVX NSCLC -7.48% | SN12C renal -5.43% | UO-31 renal -27.9% | ACHN renal 8.83% | CAKI-1 renal -5.93% | CCRF-CEM leukemia 7.82% | MOLT-4 leukemia 3.81% | SR leukemia -26% | RPMI-8226 leukemia -18.1% | OVCAR-5 ovarian -24.5% | SK-OV-3 ovarian -49.3% | IGROV1 ovarian -12.6% | OVCAR-3 ovarian -46.2% | NCI/ADR-RES ovarian 6.37%
inactive: TK-10 renal 29.7% | A498 renal 41% | OVCAR-8 ovarian 16.3% | OVCAR-4 ovarian 19.2% | HS 578T breast 31.8%

O=C(Nc1cccc([N+](=O)[O-])c1)NN1CCCCCC1
inactive: SK-MEL-2 melanoma 105% | EKVX NSCLC 81.3% | SN12C renal 96.5% | UO-31 renal 92.5% | TK-10 renal 105% | ACHN renal 94.6% | CAKI-1 renal 96.2% | A498 renal 77.3% | CCRF-CEM leukemia 86.1% | MOLT-4 leukemia 106% | SR leukemia 108% | RPMI-8226 leukemia 60.5% | OVCAR-8 ovarian 99.2% | OVCAR-5 ovarian 105% | OVCAR-4 ovarian 98.1% | SK-OV-3 ovarian 114% | IGROV1 ovarian 109% | OVCAR-3 ovarian 87.4% | HS 578T breast 97.2% | NCI/ADR-RES ovarian 91.4%

CCCCOCC(=O)NC(NP(=O)(N(C)C)N(C)C)C(Cl)(Cl)Cl (stereo not given)
inactive: SK-MEL-2 melanoma 107% | EKVX NSCLC 98.1% | SN12C renal 110% | UO-31 renal 92% | TK-10 renal 134% | ACHN renal 143% | CAKI-1 renal 92.3% | A498 renal 118% | MOLT-4 leukemia 99.5% | SR leukemia 111% | RPMI-8226 leukemia 100% | OVCAR-8 ovarian 62.8% | OVCAR-5 ovarian 109% | OVCAR-4 ovarian 116% | SK-OV-3 ovarian 124% | OVCAR-3 ovarian 98% | HS 578T breast 113% | NCI/ADR-RES ovarian 105%

C(=C\c1nc2ccccc2s1)/c1ccc(N2CCOCC2)s1
inactive: SK-MEL-2 melanoma 81.2% | EKVX NSCLC 87.8% | SN12C renal 93.8% | TK-10 renal 89.6% | ACHN renal 63.4% | CAKI-1 renal 83.3% | A498 renal 86.4% | CCRF-CEM leukemia 58.2% | MOLT-4 leukemia 51% | SR leukemia 26.3% | RPMI-8226 leukemia 62.9% | OVCAR-8 ovarian 97.6% | OVCAR-5 ovarian 112% | OVCAR-4 ovarian 72.9% | SK-OV-3 ovarian 98.7% | IGROV1 ovarian 100% | OVCAR-3 ovarian 85.8% | HS 578T breast 112% | NCI/ADR-RES ovarian 69.9%

COc1ccc(Cn2cc3c(c2-c2cc(OC)c(OC)c(OC)c2)CCc2cnoc2-3)cc1N
active: CAKI-1 renal 6.52% | SK-OV-3 ovarian 2.09% | IGROV1 ovarian 7.25% | OVCAR-3 ovarian 1.74% | NCI/ADR-RES ovarian 6.71%
inactive: SK-MEL-2 melanoma 37.1% | EKVX NSCLC 27.4% | SN12C renal 27.6% | UO-31 renal 40.4% | TK-10 renal 75.6% | ACHN renal 38.8% | A498 renal 25% | CCRF-CEM leukemia 23.7% | MOLT-4 leukemia 24.6% | SR leukemia 14.8% | RPMI-8226 leukemia 25.7% | OVCAR-5 ovarian 52.4% | OVCAR-4 ovarian 37.6%

COc1ccc(C2=Cc3ccc(OC(C)=O)cc3OC2)cc1
inactive: SK-MEL-2 melanoma 97.5% | EKVX NSCLC 66.2% | SN12C renal 87.2% | UO-31 renal 49.1% | TK-10 renal 102% | ACHN renal 80.8% | CAKI-1 renal 88.2% | A498 renal 82.2% | MOLT-4 leukemia 44.5% | SR leukemia 64.5% | RPMI-8226 leukemia 83.4% | OVCAR-5 ovarian 101% | OVCAR-4 ovarian 88.1% | SK-OV-3 ovarian 119% | IGROV1 ovarian 102% | OVCAR-3 ovarian 93.1% | HS 578T breast 103% | NCI/ADR-RES ovarian 85.2%

CC(C)CCN(CCCNc1c2c(nc3cc(Cl)ccc13)CCCC2)CCC(C)C
active: SR leukemia 7.94%
inactive: SK-MEL-2 melanoma 103% | EKVX NSCLC 54.4% | SN12C renal 71.6% | UO-31 renal 27.2% | TK-10 renal 78.1% | ACHN renal 92.4% | CAKI-1 renal 56.5% | A498 renal 59% | CCRF-CEM leukemia 61.6% | MOLT-4 leukemia 47% | RPMI-8226 leukemia 39.5% | OVCAR-8 ovarian 79.4% | OVCAR-4 ovarian 50.8% | SK-OV-3 ovarian 93.2% | IGROV1 ovarian 50.2% | OVCAR-3 ovarian 81.6% | HS 578T breast 76.1% | NCI/ADR-RES ovarian 74.3%

Cc1ccc(S(=O)(=O)N2CCc3ccccc3CC2)cc1
inactive: SK-MEL-2 melanoma 80.9% | EKVX NSCLC 22% | SN12C renal 85.3% | UO-31 renal 70.2% | TK-10 renal 74.2% | ACHN renal 85.5% | CAKI-1 renal 78.7% | A498 renal 87.4% | MOLT-4 leukemia 80.5% | SR leukemia 84.8% | RPMI-8226 leukemia 42.3% | OVCAR-8 ovarian 79.2% | OVCAR-5 ovarian 94.3% | OVCAR-4 ovarian 44.8% | SK-OV-3 ovarian 96.3% | IGROV1 ovarian 104% | OVCAR-3 ovarian 103% | HS 578T breast 109% | NCI/ADR-RES ovarian 69.8%

CC1(C)CCc2cc(-c3ccn(S(=O)(=O)c4ccc(Cl)cc4)n3)ccc2O1
inactive: SK-MEL-2 melanoma 92.2% | EKVX NSCLC 54.5% | SN12C renal 72.8% | UO-31 renal 75.6% | TK-10 renal 77% | ACHN renal 89.4% | CAKI-1 renal 64.3% | A498 renal 70.8% | CCRF-CEM leukemia 64.2% | MOLT-4 leukemia 65.4% | SR leukemia 45.5% | RPMI-8226 leukemia 52.1% | OVCAR-8 ovarian 86.6% | OVCAR-5 ovarian 101% | SK-OV-3 ovarian 91.3% | OVCAR-3 ovarian 84% | HS 578T breast 99.5% | NCI/ADR-RES ovarian 69.3%

CCN1CCOC1C(C)C (stereo not given)
inactive: SK-MEL-2 melanoma 95.3% | EKVX NSCLC 107% | SN12C renal 99.8% | UO-31 renal 79.5% | TK-10 renal 130% | CAKI-1 renal 98.2% | A498 renal 98.8% | CCRF-CEM leukemia 103% | MOLT-4 leukemia 94.3% | SR leukemia 81.7% | RPMI-8226 leukemia 106% | OVCAR-8 ovarian 108% | OVCAR-5 ovarian 99.2% | OVCAR-4 ovarian 113% | SK-OV-3 ovarian 100% | IGROV1 ovarian 108% | OVCAR-3 ovarian 111% | HS 578T breast 109% | NCI/ADR-RES ovarian 102%

COc1ccc2c(c1)/C(=C/c1cc(OC)c(OC)c(OC)c1)C(=O)N2C
active: CAKI-1 renal -8.56% | RPMI-8226 leukemia -25.2% | IGROV1 ovarian 0.661% | OVCAR-3 ovarian -72% | HS 578T breast -12.4% | NCI/ADR-RES ovarian 2.46%
inactive: SK-MEL-2 melanoma 24.3% | EKVX NSCLC 47.3% | SN12C renal 25.3% | UO-31 renal 16.9% | TK-10 renal 22.1% | ACHN renal 26.9% | A498 renal 23.4% | CCRF-CEM leukemia 20.4% | MOLT-4 leukemia 16% | SR leukemia 17% | OVCAR-8 ovarian 28.8% | OVCAR-5 ovarian 66.4% | OVCAR-4 ovarian 47.3%

COc1ccc(-c2csc(-c3cc(Cl)cc(Cl)c3Cl)n2)cc1
inactive: SK-MEL-2 melanoma 96.3% | EKVX NSCLC 80.5% | SN12C renal 91.3% | TK-10 renal 118% | ACHN renal 89.7% | CAKI-1 renal 85.9% | A498 renal 52.1% | CCRF-CEM leukemia 97.4% | MOLT-4 leukemia 89% | SR leukemia 88.8% | RPMI-8226 leukemia 93.5% | OVCAR-8 ovarian 29.7% | OVCAR-5 ovarian 109% | OVCAR-4 ovarian 85.2% | SK-OV-3 ovarian 90.5% | IGROV1 ovarian 58.3% | OVCAR-3 ovarian 105% | HS 578T breast 80.4% | NCI/ADR-RES ovarian 97.1%
